# Measurements: PubChem BioAssay AID1159580 (chemical genetic matrix, 2015)
# Among all 5,500 compounds or so, about 2,000 (36%) were called active. Another 18% or so got no clear call; they are omitted. This is one part of the list. Unmarked numbers belong to inactive results. Cut-off read from the data, not from the text of the source: active = normalized growth mostly below about 0.91 (no sharp cut-off); inconclusive = no clear call, values can overlap the other calls; inactive = mostly above about 0.92.
# Assay: chemical genetic growth profiling, strain panel (AID 1159580);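 note: tested at 20 µM; growth read once vehicle control cultures reached saturation at 30 °C; 1 = growth at the plate median or of vehicle wells; lower values mean less growth of the strain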
# Details: growth OD
# [1] = S. cerevisiae deletion strains, locus YAL013W, strain DEP1, active compounds read low
# [2] = S. cerevisiae deletion strains, locus YBR229C, strain ROT2, active compounds read low
# [3] = S. cerevisiae deletion strains, locus YDL101C, strain DUN1, active compounds read low
# [4] = S. cerevisiae deletion strains, locus YDR150W, strain NUM1, active compounds read low
# [5] = S. cerevisiae deletion strains, locus YEL061C, strain CIN8, active compounds read low
# [6] = S. cerevisiae deletion strains, locus YGR078C, strain PAC10, active compounds read low
# [7] = S. cerevisiae deletion strains, locus YHR030C, strain SLT2, active compounds read low
# [8] = S. cerevisiae deletion strains, locus YHR087W, strain rtc3, active compounds read low
# [9] = S. cerevisiae deletion strains, locus YJL187C, strain SWE1, active compounds read low
# [10] = S. cerevisiae deletion strains, locus YJR043C, strain POL32, active compounds read low
# [11] = S. cerevisiae deletion strains, locus YJR075W, strain HOC1, active compounds read low
# [12] = S. cerevisiae deletion strains, locus YLR039C, strain RIC1, active compounds read low
# [13] = S. cerevisiae deletion strains, locus YLR058C, strain SHM2 (second series), active compounds read low
# [14] = S. cerevisiae deletion strains, locus YLR085C, strain ARP6, active compounds read low
# [15] = S. cerevisiae deletion strains, locus YLR262C, strain YPT6, active compounds read low
# [16] = S. cerevisiae deletion strains, locus YML094W, strain GIM5, active compounds read low
# [17] = S. cerevisiae deletion strains, locus YMR219W, strain ESC1, active compounds read low
# [18] = S. cerevisiae deletion strains, locus YNL128W, strain TEP1, active compounds read low
# [19] = S. cerevisiae deletion strains, locus YNL153C, strain GIM3, active compounds read low
# [20] = S. cerevisiae deletion strains, locus YNL298W, strain CLA4 (second series), active compounds read low
# [21] = S. cerevisiae deletion strains, locus YNL322C, strain KRE1, active compounds read low
# [22] = S. cerevisiae deletion strains, locus YNR030W, strain Alg12, active compounds read low
# [23] = S. cerevisiae deletion strains, locus YOL006C, strain TOP1, active compounds read low
# [24] = S. cerevisiae deletion strains, locus YPL055C, strain LGE1, active compounds read low
# [25] = S. cerevisiae deletion strains, locus YPL241C, strain CIN2, active compounds read low
# [26] = S. cerevisiae deletion strains, locus YPR135W, strain CTF4, active compounds read low
smiles,measurement,setting,value
O=C(CSc1ccc(Cl)cc1)Nc1ccc(F)cc1,normalized growth,[1],0.909 (active)
same,normalized growth,[2],0.908 (active)
same,normalized growth,[3],0.939
same,normalized growth,[4],0.803 (active)
same,normalized growth,[5],0.942
same,normalized growth,[6],0.888 (active)
same,normalized growth,"S. cerevisiae deletion strains, locus YGR229C, strain SMI1, active compounds read low",0.924 (active)
same,normalized growth,[7],0.679 (active)
same,normalized growth,[8],0.888 (active)
same,normalized growth,[9],1
same,normalized growth,[10],0.916 (active)
same,normalized growth,[11],0.823 (active)
same,normalized growth,"S. cerevisiae deletion strains, locus YKL190W, strain CNB1, active compounds read low",0.934
same,normalized growth,[12],0.884
same,normalized growth,[13],0.909 (active)
same,normalized growth,[14],0.79
same,normalized growth,[15],0.826
same,normalized growth,[16],0.875
same,normalized growth,[17],0.916 (active)
same,normalized growth,"S. cerevisiae deletion strains, locus YMR263W, strain SAP30, active compounds read low",0.948
same,normalized growth,[18],0.968
same,normalized growth,[19],0.925
same,normalized growth,[20],0.808 (active)
same,normalized growth,[21],0.923 (active)
same,normalized growth,[22],0.807 (active)
same,normalized growth,[23],0.78
same,normalized growth,[24],0.782 (active)
same,normalized growth,[25],0.849 (active)
same,normalized growth,[26],0.608 (active)
same,normalized growth,"S. cerevisiae strains, strain wild type, active compounds read low",0.919
O=C(CC1NCCN(Cc2ccccc2)C1=O)Nc1ccc(Cl)cc1 (configuration not stated),normalized growth,[1],0.993
same,normalized growth,[2],0.995
same,normalized growth,"S. cerevisiae deletion strains, locus YCL061C, strain MRC1, active compounds read low",0.981
same,normalized growth,[3],0.968
same,normalized growth,[4],0.993
same,normalized growth,[5],1.01
same,normalized growth,[6],0.99
same,normalized growth,[7],0.955
same,normalized growth,[8],0.97
same,normalized growth,[9],1.01
same,normalized growth,[10],0.971
same,normalized growth,[11],1.02
same,normalized growth,[12],0.988
same,normalized growth,[13],0.998
same,normalized growth,[14],1.01
same,normalized growth,[15],0.994
same,normalized growth,[16],1.01
same,normalized growth,[17],1.01
same,normalized growth,[18],1
same,normalized growth,[19],0.981
same,normalized growth,[20],0.975
same,normalized growth,[21],0.996
same,normalized growth,[22],0.984
same,normalized growth,[23],0.993
same,normalized growth,[24],0.909
same,normalized growth,[25],1
same,normalized growth,[26],0.915
